{"source": "the supplement of paper PMC6953052", "note": "Over roughly 1,700 compounds, “fraction of GFP-LC3-positive cells (≥5 vesicles/cell)” has its median near 0.43; the highest 2% begin near 0.81. The sample holds the highest values, similar compounds and a random draw of the others, so the mix is not that of the screen."}
{"system": "CbCln3 Δex7/8/Δex7/8 GFP-LC3 cerebellar neuronal cells", "test": "fraction of GFP-LC3-positive cells (≥5 vesicles/cell); higher = more autophagosome accumulation", "summary_of_the_method": "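By pin transfer, ~50 nL of compound in DMSO went in duplicate into 384-well plates holding 2 × 10^3 wild-type or mutant CbCln3 cerebellar cells per well that stably express GFP-LC3, followed by 24 h at 33 °C. The final 30 min included Hoechst 33342 and LysoTracker Red, and then came 3.2% PFA fixation and 10× imaging of three fields per well. Each value gives the fraction of cells above a vesicle threshold, averaged across duplicates, with CellProfiler counting GFP-LC3 vesicles and out-of-focus images left out. The threshold is 5 or more vesicles per cell.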"}
{"smiles": "CC(=O)OC(C)C[N+](C)(C)C.[Cl-]", "note": "(stereo not drawn) [Methacholine chloride]", "fraction of GFP-LC3-positive cells": 0.309}
{"smiles": "CCCc1cc(=O)[nH]c(=S)[nH]1", "note": "[Propylthiouracil]", "fraction of GFP-LC3-positive cells": 0.375}
{"smiles": "COC(=O)/C=C/c1cc(O)ccc1O", "fraction of GFP-LC3-positive cells": 0.924}
{"smiles": "COc1ccc(C(=O)c2ccccc2)c(O)c1", "note": "[Oxybenzone]", "fraction of GFP-LC3-positive cells": 0.465}
{"smiles": "O=C(O)/C=C/c1ccc(O)c(O)c1", "note": "[Caffeic acid]", "fraction of GFP-LC3-positive cells": 0.359}
{"smiles": "CCC[C@@H]1C[C@@H](C(=O)N[C@@H](C2O[C@H](SC)[C@H](O)[C@@H](O)[C@H]2O)[C@H](C)Cl)N(C)C1.Cl", "note": "(stereo partly drawn) [Clindamycin hydrochloride]", "fraction of GFP-LC3-positive cells": 0.462}
{"smiles": "O=C1Nc2ccc([N+](=O)[O-])cc2C1=O", "note": "[5-Nitroisatin]", "fraction of GFP-LC3-positive cells": 0.469}
{"smiles": "CCCCNc1cc(C(=O)O)cc(S(N)(=O)=O)c1Oc1ccccc1", "note": "[bumetanide]", "fraction of GFP-LC3-positive cells": 0.319}
{"smiles": "CCCCN(CCCC)CCC(O)c1cc2c(Cl)cc(Cl)cc2c2cc(C(F)(F)F)ccc12.Cl", "note": "(stereo not drawn) [Halofantrine hydrochloride]", "fraction of GFP-LC3-positive cells": 0.319}
{"smiles": "CCCCC[C@H](O)/C=C/C=C\\C=C\\C=C\\[C@@H](O)[C@@H](O)CCCC(=O)O", "note": "[Lipoxin A4]", "fraction of GFP-LC3-positive cells": 0.498}
{"smiles": "OCC(O)CN1CCN(c2ccccc2)CC1", "note": "(racemic) [Dropropizine (R,S)]", "fraction of GFP-LC3-positive cells": 0.442}
{"smiles": "Cl.OC(CCN1CCCCC1)(c1ccccc1)C1C[C@@H]2C=C[C@H]1C2", "note": "(stereo partly drawn) [Biperiden hydrochloride]", "fraction of GFP-LC3-positive cells": 0.447}
{"smiles": "CC[N+](CC)(CC(=O)Nc1c(C)cccc1C)Cc1ccccc1.O=C([O-])c1ccccc1", "note": "[Denatonium benzoate]", "fraction of GFP-LC3-positive cells": 0.424}
{"smiles": "Nc1ncnc2c1ncn2[C@@H]1O[C@@H]2COP(=O)(O)OC2C1O", "note": "(single isomer, unassigned; (-)) [(-)-Adenosine 3',5'-cyclic monophosphate]", "fraction of GFP-LC3-positive cells": 0.271}
{"smiles": "COCCOC(=O)C1=C(C)NC(C)=C(C(=O)OC(C)C)C1c1cccc([N+](=O)[O-])c1", "note": "(stereo not drawn) [Nimodipine]", "fraction of GFP-LC3-positive cells": 0.35}
{"smiles": "Cl.N=C(N)NC(=O)c1nc(Cl)c(N)nc1N.O.O", "note": "[Amiloride hydrochloride dihydrate]", "fraction of GFP-LC3-positive cells": 0.398}
{"smiles": "CC(=O)O[C@H]1C(=O)[C@@]2(C)C([C@H](OC(=O)c3ccccc3)[C@]3(O)C[C@H](OC(=O)[C@H](O)[C@@H](NC(=O)c4ccccc4)c4ccccc4)C(C)=C1C3(C)C)[C@]1(OC(C)=O)CO[C@@H]1C[C@@H]2O", "note": "(stereo partly drawn) [taxol =paclitaxel]", "fraction of GFP-LC3-positive cells": 0.89}
{"smiles": "CC(=O)O[C@H]1C(=O)[C@@]2(C)[C@H]([C@H](OC(=O)c3ccccc3)[C@]3(O)C[C@H](OC(=O)[C@H](O)[C@@H](NC(=O)c4ccccc4)c4ccccc4)C(C)=C1C3(C)C)[C@]1(OC(C)=O)CO[C@@H]1C[C@@H]2O", "note": "[Paclitaxel]", "fraction of GFP-LC3-positive cells": 0.843}
